What was measured:
[1] = molecular target: T1, Inhibitor of nuclear factor kappa-B kinase subunit epsilon (Homo sapiens) (UniProt Q14164); conditions: at 1 µM;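 note: reported values are averaged percent inhibition figures against human IKKε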
T1 sequence (whole entry): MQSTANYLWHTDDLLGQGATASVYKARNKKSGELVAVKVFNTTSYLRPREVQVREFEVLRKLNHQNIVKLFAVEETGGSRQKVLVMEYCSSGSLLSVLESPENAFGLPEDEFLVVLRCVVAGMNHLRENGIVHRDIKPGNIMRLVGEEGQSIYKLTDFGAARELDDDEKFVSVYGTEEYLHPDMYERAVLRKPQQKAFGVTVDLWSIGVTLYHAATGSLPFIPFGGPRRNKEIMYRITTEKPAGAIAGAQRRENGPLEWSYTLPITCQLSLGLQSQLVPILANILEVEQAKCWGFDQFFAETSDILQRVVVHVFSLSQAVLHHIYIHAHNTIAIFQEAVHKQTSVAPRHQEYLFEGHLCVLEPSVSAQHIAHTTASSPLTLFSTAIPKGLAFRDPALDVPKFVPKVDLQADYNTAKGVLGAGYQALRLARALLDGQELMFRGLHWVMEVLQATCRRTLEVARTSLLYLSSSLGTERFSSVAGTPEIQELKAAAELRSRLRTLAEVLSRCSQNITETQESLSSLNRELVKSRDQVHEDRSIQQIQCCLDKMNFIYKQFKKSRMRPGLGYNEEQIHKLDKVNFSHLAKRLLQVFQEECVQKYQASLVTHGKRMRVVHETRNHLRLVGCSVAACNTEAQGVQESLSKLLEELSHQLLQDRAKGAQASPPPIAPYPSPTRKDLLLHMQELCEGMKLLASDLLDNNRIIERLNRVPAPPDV

[2] = molecular target: T2, Serine/threonine-protein kinase Nek1 (Homo sapiens) (UniProt Q96PY6); conditions: at 0.1 µM
T2 sequence (whole entry): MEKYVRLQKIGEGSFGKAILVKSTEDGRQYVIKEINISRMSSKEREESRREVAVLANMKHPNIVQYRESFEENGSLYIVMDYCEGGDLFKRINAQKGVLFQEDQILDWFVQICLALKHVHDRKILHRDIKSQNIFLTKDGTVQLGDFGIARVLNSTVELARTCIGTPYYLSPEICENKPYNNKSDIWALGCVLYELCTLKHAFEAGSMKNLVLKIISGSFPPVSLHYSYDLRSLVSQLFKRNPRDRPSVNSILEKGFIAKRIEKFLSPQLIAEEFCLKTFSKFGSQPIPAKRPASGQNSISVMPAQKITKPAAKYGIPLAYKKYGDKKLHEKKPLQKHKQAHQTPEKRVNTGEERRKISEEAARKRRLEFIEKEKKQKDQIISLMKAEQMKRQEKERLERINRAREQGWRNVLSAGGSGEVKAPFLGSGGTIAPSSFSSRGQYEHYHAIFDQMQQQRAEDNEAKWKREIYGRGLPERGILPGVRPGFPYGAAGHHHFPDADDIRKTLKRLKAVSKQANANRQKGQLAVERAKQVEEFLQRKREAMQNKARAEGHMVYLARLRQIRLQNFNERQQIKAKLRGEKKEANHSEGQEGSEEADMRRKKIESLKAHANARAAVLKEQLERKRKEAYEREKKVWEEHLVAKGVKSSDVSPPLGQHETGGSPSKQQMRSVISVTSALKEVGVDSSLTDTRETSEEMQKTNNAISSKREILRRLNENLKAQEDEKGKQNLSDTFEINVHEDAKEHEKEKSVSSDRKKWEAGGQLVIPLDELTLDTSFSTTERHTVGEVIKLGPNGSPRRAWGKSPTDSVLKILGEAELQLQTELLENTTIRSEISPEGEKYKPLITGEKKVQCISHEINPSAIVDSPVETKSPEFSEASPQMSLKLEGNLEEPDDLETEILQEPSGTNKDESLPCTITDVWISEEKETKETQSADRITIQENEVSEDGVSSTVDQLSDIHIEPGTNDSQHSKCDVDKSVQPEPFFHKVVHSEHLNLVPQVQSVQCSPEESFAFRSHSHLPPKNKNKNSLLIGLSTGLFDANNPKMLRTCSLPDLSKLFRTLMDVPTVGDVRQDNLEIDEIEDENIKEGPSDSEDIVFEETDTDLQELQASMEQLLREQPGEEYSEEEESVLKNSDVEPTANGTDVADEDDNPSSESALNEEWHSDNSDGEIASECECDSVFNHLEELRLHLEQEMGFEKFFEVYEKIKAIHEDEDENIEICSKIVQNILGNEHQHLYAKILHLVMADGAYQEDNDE

[3] = molecular target: T2, Serine/threonine-protein kinase Nek1 (Homo sapiens); conditions: at 1 µM
[4] = molecular target: T3, Serine/threonine-protein kinase Nek2 (Homo sapiens) (UniProt P51955); conditions: at 0.1 µM
T3 sequence (whole entry): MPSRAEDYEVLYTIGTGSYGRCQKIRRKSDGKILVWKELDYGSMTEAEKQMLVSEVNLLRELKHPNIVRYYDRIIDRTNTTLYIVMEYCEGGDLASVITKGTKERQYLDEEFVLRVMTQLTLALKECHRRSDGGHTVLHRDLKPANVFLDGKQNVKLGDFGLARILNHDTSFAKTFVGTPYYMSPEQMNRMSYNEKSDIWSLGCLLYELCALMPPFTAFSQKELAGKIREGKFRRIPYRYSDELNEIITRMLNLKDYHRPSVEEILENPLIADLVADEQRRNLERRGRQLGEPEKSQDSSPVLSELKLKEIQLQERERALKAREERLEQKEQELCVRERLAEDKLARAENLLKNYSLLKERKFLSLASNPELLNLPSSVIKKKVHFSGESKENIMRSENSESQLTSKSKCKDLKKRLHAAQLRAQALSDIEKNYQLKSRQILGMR

[5] = molecular target: T3, Serine/threonine-protein kinase Nek2 (Homo sapiens); conditions: at 1 µM
[6] = molecular target: Serine/threonine-protein kinase Nek6 (Homo sapiens) (UniProt Q9HC98); conditions: at 0.1 µM
Serine/threonine-protein kinase Nek6 (Homo sapiens), sequence (Q9HC98 whole entry): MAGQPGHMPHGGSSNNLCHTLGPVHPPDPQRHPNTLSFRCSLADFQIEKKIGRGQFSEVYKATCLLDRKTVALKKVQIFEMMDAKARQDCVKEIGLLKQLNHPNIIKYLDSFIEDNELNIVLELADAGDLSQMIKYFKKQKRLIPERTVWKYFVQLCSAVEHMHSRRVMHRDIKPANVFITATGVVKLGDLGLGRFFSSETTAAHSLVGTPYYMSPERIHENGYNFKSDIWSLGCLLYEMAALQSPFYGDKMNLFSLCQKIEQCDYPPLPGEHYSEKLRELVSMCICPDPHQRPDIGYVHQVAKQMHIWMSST

[7] = molecular target: Serine/threonine-protein kinase Nek6 (Homo sapiens) (UniProt Q9HC98); conditions: at 1 µM
[8] = molecular target: Serine/threonine-protein kinase Nek7 (Homo sapiens) (UniProt Q8TDX7); conditions: at 0.1 µM
Serine/threonine-protein kinase Nek7 (Homo sapiens), sequence (Q8TDX7 whole entry, looked up): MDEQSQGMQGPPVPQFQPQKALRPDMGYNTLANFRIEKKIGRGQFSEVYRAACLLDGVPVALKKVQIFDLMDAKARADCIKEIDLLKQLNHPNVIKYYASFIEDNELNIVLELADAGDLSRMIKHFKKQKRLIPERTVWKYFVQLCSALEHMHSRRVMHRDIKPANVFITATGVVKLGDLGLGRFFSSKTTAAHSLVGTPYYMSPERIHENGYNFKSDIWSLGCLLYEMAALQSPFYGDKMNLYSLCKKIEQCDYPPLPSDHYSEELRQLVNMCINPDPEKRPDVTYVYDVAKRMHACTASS

[9] = molecular target: Serine/threonine-protein kinase Nek7 (Homo sapiens) (UniProt Q8TDX7); conditions: at 1 µM
[10] = molecular target: T4, Serine/threonine-protein kinase Nek9 (Homo sapiens) (UniProt Q8TD19); conditions: at 0.1 µM
T4 sequence (whole entry): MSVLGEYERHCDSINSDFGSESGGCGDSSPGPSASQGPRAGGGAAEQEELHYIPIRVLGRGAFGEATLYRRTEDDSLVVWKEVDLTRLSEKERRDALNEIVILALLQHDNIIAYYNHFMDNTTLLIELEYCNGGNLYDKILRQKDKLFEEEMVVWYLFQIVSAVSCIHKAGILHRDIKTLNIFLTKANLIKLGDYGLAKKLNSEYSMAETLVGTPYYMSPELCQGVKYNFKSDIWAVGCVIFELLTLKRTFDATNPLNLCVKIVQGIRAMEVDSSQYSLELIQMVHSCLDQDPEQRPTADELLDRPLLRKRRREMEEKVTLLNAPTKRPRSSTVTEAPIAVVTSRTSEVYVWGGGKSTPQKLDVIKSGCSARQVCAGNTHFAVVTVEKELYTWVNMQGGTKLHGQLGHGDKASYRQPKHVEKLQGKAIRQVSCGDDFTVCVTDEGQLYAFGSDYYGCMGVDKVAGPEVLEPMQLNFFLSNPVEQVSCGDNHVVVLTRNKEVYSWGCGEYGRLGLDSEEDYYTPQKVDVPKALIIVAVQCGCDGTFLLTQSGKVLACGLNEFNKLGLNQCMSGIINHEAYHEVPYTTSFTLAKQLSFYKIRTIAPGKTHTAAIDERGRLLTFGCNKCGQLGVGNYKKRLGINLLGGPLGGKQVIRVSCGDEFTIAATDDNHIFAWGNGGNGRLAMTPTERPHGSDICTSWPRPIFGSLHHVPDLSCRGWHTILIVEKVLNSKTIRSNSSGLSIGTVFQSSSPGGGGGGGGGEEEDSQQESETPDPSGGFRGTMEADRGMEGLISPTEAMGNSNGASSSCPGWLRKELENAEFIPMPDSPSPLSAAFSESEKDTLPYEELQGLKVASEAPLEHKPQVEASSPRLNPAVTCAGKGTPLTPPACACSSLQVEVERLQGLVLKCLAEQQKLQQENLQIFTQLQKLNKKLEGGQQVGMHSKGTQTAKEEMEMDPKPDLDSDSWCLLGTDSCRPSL

[11] = molecular target: T4, Serine/threonine-protein kinase Nek9 (Homo sapiens); conditions: at 1 µM
[12] = molecular target: Serine/threonine-protein kinase PLK1 (Homo sapiens) (UniProt P53350); conditions: at 0.1 µM
Serine/threonine-protein kinase PLK1 (Homo sapiens), sequence (P53350 whole entry): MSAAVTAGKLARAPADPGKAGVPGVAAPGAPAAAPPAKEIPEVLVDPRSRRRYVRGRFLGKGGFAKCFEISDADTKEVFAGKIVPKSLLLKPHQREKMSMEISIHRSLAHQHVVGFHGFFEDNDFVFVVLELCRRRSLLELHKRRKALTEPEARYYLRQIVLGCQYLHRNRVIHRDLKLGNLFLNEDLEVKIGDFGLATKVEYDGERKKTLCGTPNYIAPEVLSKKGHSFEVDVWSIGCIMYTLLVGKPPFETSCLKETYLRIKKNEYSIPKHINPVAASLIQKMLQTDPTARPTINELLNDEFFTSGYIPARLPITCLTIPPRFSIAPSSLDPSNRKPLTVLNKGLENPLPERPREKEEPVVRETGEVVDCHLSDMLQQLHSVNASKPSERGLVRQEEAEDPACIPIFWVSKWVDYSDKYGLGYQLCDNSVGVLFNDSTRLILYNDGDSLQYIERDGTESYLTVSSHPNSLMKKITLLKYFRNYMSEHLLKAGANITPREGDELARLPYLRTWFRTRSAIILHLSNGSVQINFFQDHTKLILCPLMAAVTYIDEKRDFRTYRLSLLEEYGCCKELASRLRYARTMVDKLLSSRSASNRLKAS

[13] = molecular target: Serine/threonine-protein kinase PLK1 (Homo sapiens) (UniProt P53350); conditions: at 1 µM
[14] = molecular target: T5, Dual specificity protein kinase TTK (Homo sapiens) (UniProt P33981); conditions: at 0.1 µM
T5 sequence (whole entry): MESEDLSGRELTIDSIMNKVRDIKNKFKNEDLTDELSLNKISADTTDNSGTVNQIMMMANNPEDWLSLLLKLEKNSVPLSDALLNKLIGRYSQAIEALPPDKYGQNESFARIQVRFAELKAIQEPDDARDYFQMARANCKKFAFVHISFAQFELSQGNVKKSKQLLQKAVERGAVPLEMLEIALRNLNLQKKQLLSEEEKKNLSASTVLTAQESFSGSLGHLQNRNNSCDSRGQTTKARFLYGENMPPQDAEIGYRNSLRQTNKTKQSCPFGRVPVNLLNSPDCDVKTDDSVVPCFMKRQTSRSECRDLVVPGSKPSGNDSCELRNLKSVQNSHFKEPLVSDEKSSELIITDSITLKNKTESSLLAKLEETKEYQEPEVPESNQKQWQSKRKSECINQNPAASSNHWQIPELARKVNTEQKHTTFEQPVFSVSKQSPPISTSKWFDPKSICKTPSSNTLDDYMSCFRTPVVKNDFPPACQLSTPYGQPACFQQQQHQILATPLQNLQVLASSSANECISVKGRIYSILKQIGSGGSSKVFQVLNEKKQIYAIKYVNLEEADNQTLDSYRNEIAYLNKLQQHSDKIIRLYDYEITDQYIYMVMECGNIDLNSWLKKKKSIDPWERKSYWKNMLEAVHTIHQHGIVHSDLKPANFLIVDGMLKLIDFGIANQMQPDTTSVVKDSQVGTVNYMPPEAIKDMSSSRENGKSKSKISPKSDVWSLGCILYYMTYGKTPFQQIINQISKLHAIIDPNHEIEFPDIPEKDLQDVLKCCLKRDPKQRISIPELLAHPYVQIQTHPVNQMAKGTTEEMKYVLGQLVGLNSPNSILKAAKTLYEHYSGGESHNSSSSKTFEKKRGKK

[15] = tested on: T6, Receptor-type tyrosine-protein kinase FLT3 (Homo sapiens), P36888 [D835Y]; conditions: at 1 µM
T6 sequence (whole entry): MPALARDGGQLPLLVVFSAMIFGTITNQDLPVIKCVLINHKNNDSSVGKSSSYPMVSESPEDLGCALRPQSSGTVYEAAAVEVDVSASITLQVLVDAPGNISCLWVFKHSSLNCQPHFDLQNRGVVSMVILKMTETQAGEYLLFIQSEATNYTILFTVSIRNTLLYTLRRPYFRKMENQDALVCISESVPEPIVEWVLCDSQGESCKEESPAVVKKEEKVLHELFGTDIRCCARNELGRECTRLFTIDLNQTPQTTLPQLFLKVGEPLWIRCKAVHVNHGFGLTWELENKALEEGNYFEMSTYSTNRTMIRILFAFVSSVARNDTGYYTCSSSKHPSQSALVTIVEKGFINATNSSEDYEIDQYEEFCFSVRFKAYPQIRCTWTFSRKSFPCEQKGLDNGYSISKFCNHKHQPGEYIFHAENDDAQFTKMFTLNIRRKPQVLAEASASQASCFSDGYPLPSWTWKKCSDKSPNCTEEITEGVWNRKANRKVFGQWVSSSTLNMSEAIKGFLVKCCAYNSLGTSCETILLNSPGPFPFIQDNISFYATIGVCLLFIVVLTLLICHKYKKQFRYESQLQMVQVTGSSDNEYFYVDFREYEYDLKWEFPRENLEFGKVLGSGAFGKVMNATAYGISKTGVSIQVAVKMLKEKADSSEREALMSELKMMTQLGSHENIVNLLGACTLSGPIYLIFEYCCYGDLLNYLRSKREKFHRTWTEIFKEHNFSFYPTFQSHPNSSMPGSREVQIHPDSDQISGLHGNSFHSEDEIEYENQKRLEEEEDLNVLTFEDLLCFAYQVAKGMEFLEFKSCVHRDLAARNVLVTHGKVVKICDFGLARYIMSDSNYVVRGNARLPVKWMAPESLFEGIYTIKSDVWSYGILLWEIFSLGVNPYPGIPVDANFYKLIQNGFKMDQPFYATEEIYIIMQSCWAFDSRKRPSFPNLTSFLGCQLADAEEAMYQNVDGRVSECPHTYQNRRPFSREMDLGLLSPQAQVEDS

[16] = molecular target: Vascular endothelial growth factor receptor 3 (Homo sapiens) (UniProt P35916); conditions: at 0.1 µM
Vascular endothelial growth factor receptor 3 (Homo sapiens), sequence (P35916 whole entry): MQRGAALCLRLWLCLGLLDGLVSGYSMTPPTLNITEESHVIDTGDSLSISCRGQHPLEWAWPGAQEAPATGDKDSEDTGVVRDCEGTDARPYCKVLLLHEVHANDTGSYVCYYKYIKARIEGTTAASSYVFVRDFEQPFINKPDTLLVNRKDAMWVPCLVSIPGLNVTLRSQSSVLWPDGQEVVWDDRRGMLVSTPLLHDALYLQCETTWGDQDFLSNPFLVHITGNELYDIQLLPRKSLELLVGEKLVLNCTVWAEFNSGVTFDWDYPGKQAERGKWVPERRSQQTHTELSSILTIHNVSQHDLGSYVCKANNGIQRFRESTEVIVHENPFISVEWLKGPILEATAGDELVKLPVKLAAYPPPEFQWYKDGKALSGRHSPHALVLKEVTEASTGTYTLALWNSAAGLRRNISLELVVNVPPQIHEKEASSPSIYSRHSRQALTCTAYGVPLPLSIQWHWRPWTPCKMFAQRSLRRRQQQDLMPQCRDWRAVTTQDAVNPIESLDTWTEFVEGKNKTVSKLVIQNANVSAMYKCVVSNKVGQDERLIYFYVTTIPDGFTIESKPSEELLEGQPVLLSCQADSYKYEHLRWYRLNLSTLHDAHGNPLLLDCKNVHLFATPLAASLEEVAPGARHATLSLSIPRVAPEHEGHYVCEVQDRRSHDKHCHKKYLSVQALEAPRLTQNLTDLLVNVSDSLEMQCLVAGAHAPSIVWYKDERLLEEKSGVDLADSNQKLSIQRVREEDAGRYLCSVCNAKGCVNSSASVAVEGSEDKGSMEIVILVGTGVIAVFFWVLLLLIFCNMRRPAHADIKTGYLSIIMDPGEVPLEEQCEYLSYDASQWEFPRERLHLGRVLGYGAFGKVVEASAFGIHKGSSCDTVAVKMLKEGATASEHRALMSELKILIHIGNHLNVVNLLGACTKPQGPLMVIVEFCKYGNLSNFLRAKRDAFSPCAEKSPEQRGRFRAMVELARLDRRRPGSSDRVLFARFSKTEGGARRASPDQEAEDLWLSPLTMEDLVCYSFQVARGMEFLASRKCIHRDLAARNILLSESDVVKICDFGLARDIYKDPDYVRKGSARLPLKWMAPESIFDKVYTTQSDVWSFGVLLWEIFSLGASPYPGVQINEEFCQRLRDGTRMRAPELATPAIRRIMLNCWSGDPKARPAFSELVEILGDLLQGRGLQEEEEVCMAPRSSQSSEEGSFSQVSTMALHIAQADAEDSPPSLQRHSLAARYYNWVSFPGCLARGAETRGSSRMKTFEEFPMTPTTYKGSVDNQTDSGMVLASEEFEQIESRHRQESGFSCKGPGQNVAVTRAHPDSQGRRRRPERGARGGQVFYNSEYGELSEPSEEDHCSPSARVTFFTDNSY

[17] = molecular target: Vascular endothelial growth factor receptor 3 (Homo sapiens) (UniProt P35916); conditions: at 1 µM
[18] = molecular target: Macrophage colony-stimulating factor 1 receptor (Homo sapiens) (UniProt P07333); conditions: at 0.1 µM
Macrophage colony-stimulating factor 1 receptor (Homo sapiens), sequence (P07333 whole entry): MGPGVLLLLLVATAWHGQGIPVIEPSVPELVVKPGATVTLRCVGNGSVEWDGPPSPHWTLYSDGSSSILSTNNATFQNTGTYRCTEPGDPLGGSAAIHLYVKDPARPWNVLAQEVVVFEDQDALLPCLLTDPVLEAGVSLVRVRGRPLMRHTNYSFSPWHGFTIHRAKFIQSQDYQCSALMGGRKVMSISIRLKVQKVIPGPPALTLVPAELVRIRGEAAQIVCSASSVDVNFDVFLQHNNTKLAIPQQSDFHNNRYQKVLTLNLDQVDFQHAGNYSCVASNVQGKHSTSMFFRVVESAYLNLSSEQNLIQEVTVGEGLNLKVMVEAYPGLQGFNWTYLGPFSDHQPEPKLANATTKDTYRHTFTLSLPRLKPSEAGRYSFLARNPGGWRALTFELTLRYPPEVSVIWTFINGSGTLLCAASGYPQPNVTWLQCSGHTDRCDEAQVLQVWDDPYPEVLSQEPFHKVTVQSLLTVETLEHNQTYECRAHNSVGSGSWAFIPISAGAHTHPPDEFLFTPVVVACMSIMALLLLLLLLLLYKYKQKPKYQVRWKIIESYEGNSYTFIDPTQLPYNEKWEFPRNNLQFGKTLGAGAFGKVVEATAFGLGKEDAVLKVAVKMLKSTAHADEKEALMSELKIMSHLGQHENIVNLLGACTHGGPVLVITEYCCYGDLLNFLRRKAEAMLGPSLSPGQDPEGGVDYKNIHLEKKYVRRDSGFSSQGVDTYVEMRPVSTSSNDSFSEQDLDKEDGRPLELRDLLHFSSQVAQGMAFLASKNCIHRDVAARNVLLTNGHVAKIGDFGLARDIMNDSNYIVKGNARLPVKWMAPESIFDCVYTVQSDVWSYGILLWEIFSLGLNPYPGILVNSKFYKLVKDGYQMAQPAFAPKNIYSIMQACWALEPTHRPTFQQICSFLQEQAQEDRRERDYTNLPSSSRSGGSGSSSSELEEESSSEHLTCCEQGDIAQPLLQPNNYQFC

[19] = molecular target: Macrophage colony-stimulating factor 1 receptor (Homo sapiens) (UniProt P07333); conditions: at 1 µM
[20] = molecular target: Tyrosine-protein kinase Fyn (Homo sapiens) (UniProt P06241); conditions: at 0.1 µM
Tyrosine-protein kinase Fyn (Homo sapiens), sequence (P06241 2-537 limits assumed): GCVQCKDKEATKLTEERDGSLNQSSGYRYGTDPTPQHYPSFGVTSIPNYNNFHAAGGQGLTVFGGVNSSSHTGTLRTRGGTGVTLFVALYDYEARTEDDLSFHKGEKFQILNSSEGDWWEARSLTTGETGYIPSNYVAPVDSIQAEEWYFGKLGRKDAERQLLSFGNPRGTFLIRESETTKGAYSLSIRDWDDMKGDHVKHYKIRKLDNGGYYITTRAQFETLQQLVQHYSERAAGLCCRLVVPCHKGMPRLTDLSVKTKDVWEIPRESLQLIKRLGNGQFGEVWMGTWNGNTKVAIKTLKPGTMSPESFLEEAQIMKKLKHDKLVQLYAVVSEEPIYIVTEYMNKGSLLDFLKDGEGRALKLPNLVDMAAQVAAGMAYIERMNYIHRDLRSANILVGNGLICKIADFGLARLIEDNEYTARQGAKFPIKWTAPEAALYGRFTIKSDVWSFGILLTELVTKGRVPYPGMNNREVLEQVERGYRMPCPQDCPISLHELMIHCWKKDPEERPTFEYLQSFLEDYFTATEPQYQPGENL

| Compound | inhibition [1] [%] | inhibition [2] [%] | inhibition [3] [%] | inhibition [4] [%] | inhibition [5] [%] | inhibition [6] [%] | inhibition [7] [%] | inhibition [8] [%] | inhibition [9] [%] | inhibition [10] [%] | inhibition [11] [%] | inhibition [12] [%] | inhibition [13] [%] | inhibition [14] [%] | inhibition [15] [%] | inhibition [16] [%] | inhibition [17] [%] | inhibition [18] [%] | inhibition [19] [%] | inhibition [20] [%] |
| --- | --- | --- | --- | --- | --- | --- | --- | --- | --- | --- | --- | --- | --- | --- | --- | --- | --- | --- | --- | --- |
| COc1ccc(Nc2ncc(-c3ccccc3)o2)cc1OC | 4.37 | 0.52 | 5.19 | 0.8 | 2.25 | 0.31 | -2.42 | 1.23 | 0.83 | -0.52 | 9.31 | 2.85 | 1.53 | 2.17 | 47.1 | 5.08 | 25.5 | 21.9 | 77.2 | 4.17 |
| CC(C)c1ccc(-c2cc(-c3c[nH]nc3-c3ccccn3)ccn2)cc1 | 1.35 | 0.4 | 0.95 | 1.77 | 1.63 | 1.08 | -0.92 | 2.44 | 0.94 | 3.68 | 2.93 | 0.48 | 0.41 | 2.65 | 1.71 | 1.37 | 5.15 | 0.03 | 3.63 | 1.14 |

From ChEMBL document CHEMBL1961873, “Compounds: GSK PKIS; Assays: Nanosyn kinase panel” (2012)
